Data as given in the supplement of paper PMC11732987, “Enantioselective OTUD7B fragment discovery through chemoproteomics screening and high-throughput optimisation” (Communications Chemistry, 2025).

Tests used:
Test in all cases: log2 ratio of Biotin-Ahx-Ub-VS probe labelling (fragment/DMSO); higher = less target engagement (more negative = stronger competition), active = hit call of the paper (q ≤ 0.05, log2 ratio ≤ -1)
Details in all cases: compound concentration: 200 uM; treatment time: 3 h
USP34 = USP34 (UniProt Q70CQ2)
In short: (§1)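 Fragment (200 µM) or vehicle was incubated for 3 h with triplicate HEK293T lysate samples of 495 µg, which were then treated with Biotin-Ahx-Ub-VS at 0.5 µM final for 1 h. Labelled DUBs were enriched on NeutrAvidin, digested with LysC and trypsin, and analysed by diaPASEF LC-MS/MS. Values are average log2 fragment/vehicle ratios from an unpaired t-test on global-median-normalised Spectronaut label-free quantities, using proteins with ≥2 unique peptides.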

USP36 = target: T1, USP36 (UniProt Q9P275)
T1 sequence (whole entry): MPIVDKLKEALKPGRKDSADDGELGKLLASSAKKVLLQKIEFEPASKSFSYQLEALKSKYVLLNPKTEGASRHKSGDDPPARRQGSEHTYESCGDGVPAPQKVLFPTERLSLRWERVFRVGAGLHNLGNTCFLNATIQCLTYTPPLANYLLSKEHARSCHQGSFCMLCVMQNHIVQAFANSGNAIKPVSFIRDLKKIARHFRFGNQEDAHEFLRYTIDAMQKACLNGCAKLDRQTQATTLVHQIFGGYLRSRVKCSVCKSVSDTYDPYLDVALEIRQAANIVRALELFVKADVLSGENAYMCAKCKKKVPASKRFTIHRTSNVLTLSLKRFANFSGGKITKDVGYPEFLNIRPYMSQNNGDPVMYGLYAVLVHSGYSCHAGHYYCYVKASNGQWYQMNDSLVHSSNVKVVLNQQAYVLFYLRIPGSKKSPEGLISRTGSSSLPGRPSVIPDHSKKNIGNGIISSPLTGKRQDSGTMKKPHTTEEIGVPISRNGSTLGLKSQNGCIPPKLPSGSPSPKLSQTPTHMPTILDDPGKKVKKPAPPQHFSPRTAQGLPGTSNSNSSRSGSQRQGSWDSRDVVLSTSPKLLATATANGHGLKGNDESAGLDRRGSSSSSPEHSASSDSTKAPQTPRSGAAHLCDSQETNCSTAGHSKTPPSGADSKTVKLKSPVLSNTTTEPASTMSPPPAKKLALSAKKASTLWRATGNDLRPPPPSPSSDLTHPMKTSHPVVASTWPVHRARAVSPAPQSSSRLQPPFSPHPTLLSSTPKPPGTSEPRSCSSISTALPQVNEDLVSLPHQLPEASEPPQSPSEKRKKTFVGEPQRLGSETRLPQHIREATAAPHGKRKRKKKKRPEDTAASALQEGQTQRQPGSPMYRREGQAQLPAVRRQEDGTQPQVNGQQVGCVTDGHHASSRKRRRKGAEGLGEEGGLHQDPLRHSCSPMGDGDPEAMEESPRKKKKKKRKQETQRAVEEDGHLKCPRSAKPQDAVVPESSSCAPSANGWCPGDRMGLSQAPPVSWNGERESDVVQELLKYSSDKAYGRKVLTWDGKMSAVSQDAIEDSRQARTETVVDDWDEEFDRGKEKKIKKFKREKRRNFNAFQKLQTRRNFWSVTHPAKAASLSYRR
In short: as §1

USP38 = target: T2, USP38 (UniProt Q8NB14)
T2 sequence (whole entry): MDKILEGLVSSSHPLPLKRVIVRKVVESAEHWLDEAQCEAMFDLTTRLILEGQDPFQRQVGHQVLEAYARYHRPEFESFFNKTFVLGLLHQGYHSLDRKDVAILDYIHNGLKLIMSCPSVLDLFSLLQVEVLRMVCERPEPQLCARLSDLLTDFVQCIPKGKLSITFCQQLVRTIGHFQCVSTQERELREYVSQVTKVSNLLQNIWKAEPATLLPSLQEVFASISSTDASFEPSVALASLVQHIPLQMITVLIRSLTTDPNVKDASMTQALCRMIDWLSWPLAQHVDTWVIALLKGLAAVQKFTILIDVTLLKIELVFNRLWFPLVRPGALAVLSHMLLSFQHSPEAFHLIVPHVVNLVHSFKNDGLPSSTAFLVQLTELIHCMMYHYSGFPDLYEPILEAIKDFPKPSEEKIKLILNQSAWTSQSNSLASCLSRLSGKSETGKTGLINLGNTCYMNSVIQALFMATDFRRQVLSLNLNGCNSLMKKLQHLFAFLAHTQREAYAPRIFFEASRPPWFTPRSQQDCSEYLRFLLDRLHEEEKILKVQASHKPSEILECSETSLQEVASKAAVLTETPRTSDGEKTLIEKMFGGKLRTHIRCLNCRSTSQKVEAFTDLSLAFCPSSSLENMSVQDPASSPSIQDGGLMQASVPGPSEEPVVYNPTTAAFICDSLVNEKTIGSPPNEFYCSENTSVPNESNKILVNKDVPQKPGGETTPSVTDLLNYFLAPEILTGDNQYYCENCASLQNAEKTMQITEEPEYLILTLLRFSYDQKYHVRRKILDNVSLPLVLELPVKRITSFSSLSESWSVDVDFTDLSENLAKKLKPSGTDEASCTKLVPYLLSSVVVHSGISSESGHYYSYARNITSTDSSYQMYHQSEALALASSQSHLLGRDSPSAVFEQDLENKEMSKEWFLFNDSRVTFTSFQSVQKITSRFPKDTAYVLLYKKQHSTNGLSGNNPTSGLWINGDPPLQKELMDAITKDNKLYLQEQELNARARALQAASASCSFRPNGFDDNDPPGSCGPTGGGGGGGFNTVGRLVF
In short: as §1

USP39 = target: T3, USP39 (UniProt Q53GS9)
T3 sequence (whole entry): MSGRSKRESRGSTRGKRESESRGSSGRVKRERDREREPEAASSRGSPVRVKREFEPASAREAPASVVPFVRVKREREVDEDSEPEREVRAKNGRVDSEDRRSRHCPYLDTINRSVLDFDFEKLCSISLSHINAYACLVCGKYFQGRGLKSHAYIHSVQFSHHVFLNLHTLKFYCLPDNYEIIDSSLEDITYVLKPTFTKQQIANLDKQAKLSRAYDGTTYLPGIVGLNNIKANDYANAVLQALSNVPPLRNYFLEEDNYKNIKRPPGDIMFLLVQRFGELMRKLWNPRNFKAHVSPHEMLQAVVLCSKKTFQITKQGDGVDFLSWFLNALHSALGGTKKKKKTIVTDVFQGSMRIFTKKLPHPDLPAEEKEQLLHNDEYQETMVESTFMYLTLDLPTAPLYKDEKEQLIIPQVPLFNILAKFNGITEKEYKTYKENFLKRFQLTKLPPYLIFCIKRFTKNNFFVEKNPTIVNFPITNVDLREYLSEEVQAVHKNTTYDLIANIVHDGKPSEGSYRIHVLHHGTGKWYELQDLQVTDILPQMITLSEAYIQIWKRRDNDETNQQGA
In short: as §1

USP4 = target: T4, USP4 (UniProt Q13107)
T4 sequence (whole entry): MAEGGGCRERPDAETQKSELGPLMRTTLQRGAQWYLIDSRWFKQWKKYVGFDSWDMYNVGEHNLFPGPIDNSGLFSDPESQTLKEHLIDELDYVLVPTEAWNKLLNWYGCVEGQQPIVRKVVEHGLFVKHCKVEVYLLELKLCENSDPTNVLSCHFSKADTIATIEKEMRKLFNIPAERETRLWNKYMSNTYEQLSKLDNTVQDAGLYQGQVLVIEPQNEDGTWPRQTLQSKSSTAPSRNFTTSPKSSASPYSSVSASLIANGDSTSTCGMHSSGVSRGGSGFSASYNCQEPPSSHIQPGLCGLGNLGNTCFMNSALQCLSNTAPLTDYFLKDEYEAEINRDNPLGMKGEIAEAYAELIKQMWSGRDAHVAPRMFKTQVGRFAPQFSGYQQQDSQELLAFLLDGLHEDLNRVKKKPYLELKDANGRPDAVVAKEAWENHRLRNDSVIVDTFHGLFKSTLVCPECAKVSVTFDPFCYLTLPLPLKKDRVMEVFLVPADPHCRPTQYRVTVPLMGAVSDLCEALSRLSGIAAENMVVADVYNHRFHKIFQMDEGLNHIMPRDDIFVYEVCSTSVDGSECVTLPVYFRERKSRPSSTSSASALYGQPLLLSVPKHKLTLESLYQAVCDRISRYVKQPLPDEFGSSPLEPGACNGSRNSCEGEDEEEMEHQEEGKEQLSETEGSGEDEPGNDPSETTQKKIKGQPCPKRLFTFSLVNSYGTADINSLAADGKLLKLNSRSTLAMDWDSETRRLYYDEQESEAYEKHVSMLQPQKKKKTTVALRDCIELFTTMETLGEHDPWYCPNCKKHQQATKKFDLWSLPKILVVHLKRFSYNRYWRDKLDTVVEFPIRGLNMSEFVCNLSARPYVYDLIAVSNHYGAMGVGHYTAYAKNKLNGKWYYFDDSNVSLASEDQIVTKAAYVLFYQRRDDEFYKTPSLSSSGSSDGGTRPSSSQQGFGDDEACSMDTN
In short: as §1

Measured: log2 ratio of Biotin-Ahx-Ub-VS probe labelling

USP34, sequence (Q70CQ2 whole entry, the tested form may be a part): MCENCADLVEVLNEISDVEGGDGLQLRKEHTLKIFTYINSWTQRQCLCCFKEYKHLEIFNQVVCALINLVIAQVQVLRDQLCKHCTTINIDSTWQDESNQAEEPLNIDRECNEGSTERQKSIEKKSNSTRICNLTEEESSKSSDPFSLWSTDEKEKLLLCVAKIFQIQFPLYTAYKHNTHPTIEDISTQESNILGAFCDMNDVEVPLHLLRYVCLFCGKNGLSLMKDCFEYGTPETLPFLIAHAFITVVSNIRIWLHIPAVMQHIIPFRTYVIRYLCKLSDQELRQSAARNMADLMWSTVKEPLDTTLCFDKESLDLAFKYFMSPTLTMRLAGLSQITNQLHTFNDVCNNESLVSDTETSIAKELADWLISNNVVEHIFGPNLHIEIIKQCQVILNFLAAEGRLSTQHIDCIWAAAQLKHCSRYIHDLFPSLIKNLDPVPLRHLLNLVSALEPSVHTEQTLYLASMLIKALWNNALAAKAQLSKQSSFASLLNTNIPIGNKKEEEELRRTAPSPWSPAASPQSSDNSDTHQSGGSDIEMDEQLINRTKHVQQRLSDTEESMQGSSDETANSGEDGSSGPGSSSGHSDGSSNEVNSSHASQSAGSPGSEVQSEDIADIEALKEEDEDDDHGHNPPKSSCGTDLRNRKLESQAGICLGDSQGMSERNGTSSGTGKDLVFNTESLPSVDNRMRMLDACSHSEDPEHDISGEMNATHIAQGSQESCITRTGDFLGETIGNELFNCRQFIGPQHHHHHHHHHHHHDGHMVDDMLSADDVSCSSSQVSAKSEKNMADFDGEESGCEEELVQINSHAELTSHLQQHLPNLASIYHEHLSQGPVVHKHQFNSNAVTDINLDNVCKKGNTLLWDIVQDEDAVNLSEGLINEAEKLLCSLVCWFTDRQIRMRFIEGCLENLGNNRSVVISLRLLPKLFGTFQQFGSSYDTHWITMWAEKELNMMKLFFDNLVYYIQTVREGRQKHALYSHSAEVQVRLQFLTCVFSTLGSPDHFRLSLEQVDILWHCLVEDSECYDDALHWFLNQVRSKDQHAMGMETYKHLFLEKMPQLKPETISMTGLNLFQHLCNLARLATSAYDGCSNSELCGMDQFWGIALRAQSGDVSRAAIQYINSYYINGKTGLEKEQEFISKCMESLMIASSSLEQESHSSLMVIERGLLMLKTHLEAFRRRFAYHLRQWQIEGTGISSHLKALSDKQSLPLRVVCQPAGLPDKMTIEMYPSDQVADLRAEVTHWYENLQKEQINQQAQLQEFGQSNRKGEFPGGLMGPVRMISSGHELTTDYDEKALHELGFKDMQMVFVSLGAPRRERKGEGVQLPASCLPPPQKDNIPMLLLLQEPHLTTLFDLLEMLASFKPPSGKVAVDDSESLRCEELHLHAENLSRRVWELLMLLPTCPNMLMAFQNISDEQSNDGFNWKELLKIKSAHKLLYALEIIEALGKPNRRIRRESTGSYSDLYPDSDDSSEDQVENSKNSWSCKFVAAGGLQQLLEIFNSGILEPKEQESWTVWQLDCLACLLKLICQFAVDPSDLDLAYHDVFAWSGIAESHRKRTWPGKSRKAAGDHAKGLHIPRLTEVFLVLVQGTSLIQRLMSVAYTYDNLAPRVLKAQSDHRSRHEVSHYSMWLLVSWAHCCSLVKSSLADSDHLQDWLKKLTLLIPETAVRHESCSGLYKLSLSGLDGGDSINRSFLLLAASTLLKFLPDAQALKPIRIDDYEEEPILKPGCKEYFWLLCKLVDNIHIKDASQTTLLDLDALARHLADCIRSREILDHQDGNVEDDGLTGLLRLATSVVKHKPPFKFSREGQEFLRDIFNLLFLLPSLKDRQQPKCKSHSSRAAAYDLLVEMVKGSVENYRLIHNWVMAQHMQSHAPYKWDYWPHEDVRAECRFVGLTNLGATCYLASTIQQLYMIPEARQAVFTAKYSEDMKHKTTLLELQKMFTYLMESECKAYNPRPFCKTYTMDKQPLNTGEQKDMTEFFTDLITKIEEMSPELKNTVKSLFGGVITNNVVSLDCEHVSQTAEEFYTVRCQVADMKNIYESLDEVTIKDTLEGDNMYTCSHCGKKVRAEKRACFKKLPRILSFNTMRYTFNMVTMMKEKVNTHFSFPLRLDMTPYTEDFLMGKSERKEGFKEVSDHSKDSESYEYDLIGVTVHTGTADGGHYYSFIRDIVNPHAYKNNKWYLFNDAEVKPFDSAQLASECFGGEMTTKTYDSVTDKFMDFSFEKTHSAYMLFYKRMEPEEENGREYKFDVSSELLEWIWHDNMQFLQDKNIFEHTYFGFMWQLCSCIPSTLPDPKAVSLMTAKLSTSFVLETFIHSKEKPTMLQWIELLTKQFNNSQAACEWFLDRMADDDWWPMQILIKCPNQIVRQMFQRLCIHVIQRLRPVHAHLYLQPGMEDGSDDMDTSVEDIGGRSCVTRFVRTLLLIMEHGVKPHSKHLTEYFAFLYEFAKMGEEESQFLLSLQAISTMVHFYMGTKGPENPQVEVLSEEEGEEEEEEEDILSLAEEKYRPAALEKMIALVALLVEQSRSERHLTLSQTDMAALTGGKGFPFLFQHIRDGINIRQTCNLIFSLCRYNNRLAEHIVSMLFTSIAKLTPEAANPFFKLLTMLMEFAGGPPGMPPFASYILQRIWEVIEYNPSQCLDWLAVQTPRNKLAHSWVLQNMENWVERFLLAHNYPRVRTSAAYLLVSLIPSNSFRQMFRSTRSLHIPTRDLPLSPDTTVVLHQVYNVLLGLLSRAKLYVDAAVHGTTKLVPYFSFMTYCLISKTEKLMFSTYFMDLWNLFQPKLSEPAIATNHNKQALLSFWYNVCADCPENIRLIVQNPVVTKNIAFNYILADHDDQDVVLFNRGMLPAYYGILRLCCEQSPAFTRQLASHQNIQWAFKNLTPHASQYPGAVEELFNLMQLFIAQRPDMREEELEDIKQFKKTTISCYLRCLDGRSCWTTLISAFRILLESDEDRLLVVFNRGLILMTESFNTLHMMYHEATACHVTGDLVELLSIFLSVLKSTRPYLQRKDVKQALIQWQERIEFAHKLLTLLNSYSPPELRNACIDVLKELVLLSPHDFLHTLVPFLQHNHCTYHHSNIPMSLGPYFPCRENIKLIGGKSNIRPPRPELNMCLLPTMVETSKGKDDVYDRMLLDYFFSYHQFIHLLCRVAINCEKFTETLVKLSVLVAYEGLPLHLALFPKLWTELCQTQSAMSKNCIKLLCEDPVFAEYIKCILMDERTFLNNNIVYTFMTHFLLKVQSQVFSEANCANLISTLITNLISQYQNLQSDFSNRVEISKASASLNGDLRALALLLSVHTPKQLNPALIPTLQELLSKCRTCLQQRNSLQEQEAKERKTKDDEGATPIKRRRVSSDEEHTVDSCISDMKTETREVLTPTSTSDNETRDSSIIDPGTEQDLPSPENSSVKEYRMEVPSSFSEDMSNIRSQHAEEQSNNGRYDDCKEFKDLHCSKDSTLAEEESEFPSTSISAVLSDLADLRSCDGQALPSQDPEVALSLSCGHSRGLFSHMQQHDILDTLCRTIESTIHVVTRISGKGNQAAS

Cc1n[nH]c(=O)c2c(NC(=O)CCl)oc(C)c12
inactive: USP34 -0.107 | USP36 0.103 | USP38 0.0131 | USP39 0.082 | USP4 0.0593
